# For some of these results: Entries with a potency or affinity are not part of this list.
# Experiments:
# Parameters in all cases: scale not given: direction of the effect not stated beside the values
# [1] = target: Protein translocase subunit SecA (Escherichia coli (strain K12)) (UniProt P10408); assay: Assay to Identify E. coli SecA ATPase Inhibitors; assay type: functional; settings: 30 µM
# [2] = target: T1, Ubiquitin-activating enzyme e1, putative (Leishmania donovani (strain BPK282A1)) (UniProt E9BSI1); assay: Leishmania donovani Ubiquitin Activating Enzyme (LdE1); assay type: functional; settings: 30 µM
# T1 sequence (whole entry): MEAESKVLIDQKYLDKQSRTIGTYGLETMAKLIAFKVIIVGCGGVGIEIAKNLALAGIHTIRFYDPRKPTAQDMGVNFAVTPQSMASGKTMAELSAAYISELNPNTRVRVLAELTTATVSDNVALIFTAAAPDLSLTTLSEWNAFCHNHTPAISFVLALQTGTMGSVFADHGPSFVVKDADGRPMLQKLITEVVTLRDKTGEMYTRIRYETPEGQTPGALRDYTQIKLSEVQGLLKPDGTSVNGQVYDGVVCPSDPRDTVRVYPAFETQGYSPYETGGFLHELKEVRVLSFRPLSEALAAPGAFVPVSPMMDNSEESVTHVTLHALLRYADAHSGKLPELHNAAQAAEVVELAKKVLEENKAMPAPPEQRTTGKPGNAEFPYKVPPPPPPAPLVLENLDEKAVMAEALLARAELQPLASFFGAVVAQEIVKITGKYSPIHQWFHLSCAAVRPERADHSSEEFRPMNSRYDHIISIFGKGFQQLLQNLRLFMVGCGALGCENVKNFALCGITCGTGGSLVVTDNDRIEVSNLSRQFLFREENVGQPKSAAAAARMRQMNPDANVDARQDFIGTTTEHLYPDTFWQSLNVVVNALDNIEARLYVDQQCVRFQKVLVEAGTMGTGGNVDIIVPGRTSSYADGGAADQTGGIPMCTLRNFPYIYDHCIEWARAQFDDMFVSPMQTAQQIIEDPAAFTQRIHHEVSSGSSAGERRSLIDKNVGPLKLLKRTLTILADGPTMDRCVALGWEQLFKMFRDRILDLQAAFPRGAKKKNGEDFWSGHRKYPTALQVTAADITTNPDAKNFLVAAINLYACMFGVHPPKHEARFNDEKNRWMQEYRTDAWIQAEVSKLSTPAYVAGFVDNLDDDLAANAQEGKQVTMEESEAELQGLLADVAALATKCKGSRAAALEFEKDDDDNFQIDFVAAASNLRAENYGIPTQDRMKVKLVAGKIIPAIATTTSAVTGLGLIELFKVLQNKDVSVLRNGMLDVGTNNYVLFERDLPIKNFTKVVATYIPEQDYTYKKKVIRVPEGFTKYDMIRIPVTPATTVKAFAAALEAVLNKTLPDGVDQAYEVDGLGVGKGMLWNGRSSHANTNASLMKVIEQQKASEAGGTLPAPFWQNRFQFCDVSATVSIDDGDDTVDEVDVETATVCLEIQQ
# [3] = target: AMP-activated protein kinase, AMPK (Homo sapiens) (UniProt P54646+O43741+P54619+Q9UGJ0+Q9Y478+Q13131+Q9UGI9); assay: AMP-dependent Kinase enzyme assay. An in vitro enzyme assay that detects ADP turnover that is directly proportional to AMPK activity. This uses naive AMPK that is activated during the assay with MK-8722; assay type: functional; settings: 30 µM
# [4] = target: Sialic acid-binding Ig-like lectin 9 (Homo sapiens) (UniProt Q9Y336); assay: Hs-Siglec9 ALPHAscreen SOP 20170721; settings: 10 µM
# Sialic acid-binding Ig-like lectin 9 (Homo sapiens), sequence (Q9Y336 whole entry): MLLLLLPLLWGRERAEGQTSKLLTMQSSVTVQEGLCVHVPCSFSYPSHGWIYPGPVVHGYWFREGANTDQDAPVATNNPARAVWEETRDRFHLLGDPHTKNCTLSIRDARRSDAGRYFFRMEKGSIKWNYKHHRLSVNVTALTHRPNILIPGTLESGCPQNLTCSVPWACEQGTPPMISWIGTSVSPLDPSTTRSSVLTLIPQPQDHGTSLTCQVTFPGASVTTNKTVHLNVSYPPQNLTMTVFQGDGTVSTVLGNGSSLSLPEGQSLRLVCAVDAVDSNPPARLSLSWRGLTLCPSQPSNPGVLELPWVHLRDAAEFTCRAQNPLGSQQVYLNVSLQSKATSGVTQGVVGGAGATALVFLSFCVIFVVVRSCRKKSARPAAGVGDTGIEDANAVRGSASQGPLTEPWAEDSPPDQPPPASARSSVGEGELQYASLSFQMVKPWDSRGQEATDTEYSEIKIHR
# Trypanosoma cruzi = assay: Trypanosoma cruzi phosphomannomutase and mannose-1-phosphate guanylyltransferase assay; assay type: functional; settings: 10 µM
# [5] = target: T2, Arginase-2, mitochondrial (Homo sapiens) (UniProt P78540); assay: in vitro enzyme assay to detect the production of urea directly proportional to the activity of Arginase II; assay type: functional; settings: 33.3 µM; also: in the data most compounds retested in dose-response had high values
# T2 sequence (whole entry): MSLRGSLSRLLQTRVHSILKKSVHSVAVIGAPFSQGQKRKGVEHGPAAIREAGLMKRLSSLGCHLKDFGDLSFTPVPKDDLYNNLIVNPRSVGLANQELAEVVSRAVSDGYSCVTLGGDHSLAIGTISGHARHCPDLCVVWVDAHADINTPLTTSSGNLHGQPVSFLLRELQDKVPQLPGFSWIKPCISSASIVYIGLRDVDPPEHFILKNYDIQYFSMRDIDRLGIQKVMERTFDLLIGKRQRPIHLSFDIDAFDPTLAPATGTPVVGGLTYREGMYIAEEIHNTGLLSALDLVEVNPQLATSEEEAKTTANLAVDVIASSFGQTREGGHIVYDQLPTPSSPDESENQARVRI
# [6] = target: T3, Proteasome subunit beta (Trypanosoma cruzi) (UniProt O96673); assay: Trypanosoma cruzi proteasome chymotrypsin-like activity (TcProtChymo) assay.; also: in the data most compounds retested in dose-response had high values; assay type: functional; settings: 9.37 µM
# T3 sequence (whole entry): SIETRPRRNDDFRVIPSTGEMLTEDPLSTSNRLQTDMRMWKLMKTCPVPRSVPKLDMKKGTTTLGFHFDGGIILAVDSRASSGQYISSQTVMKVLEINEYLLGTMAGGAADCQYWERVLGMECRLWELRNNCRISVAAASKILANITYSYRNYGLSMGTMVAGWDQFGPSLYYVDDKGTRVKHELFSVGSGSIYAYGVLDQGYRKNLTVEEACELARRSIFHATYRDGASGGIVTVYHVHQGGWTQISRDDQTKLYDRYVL
# Homo sapiens = organism: Homo sapiens; assay: To identify inhibition of the IFN signalling (Jak-Stat) pathway via expression of an eGFP reporter gene under the control of an IFN-stimulated response element (ISRE) containing MxA promoter.; assay type: functional; settings: 30 µM
# [7] = target: T4, Tyrosyl-tRNA synthetase, putative (Trypanosoma cruzi (strain CL Brener)) (UniProt Q4DSP6); assay: Trypanosoma cruzi tyrosyl tRNA synthetase (TcYRS) _High Tyrosine SOP; assay type: functional; settings: 30 µM; also: in the data most compounds retested in dose-response had high values
# T4 sequence (whole entry): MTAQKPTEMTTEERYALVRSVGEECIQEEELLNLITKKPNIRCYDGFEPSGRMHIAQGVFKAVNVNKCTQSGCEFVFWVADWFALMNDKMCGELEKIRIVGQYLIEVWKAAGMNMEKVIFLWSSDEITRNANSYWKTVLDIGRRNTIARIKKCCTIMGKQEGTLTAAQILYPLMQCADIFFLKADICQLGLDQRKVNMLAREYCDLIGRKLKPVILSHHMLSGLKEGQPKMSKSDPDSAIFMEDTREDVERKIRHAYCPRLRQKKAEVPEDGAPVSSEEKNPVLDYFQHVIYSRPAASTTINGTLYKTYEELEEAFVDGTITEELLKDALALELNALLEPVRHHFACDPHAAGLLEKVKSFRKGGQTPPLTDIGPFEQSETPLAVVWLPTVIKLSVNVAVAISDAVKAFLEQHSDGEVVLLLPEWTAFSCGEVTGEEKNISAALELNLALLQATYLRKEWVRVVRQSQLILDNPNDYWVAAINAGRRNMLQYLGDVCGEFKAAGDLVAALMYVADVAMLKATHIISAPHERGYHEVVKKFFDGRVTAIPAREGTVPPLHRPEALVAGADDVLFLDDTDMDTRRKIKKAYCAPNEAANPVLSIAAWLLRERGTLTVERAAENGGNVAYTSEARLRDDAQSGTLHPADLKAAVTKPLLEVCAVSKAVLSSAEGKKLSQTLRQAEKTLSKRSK
# [8] = target: T4, Tyrosyl-tRNA synthetase, putative (Trypanosoma cruzi (strain CL Brener)); assay: Trypanosoma cruzi tyrosyl tRNA synthetase (TcYRS) SOP; assay type: functional; settings: 30 µM
# [9] = target: Chromo domain-containing protein 1 (Saccharomyces cerevisiae (strain ATCC 204508 / S288c) (Baker's yeast)) (UniProt P32657); assay: ScCHD-1 Enzyme Inhibition Assay; assay type: functional; settings: 30 µM; also: in the data most compounds retested in dose-response had high values
# Chromo domain-containing protein 1 (Saccharomyces cerevisiae (strain ATCC 204508 / S288c) (Baker's yeast)), sequence (P32657 whole entry, the tested form may be a part): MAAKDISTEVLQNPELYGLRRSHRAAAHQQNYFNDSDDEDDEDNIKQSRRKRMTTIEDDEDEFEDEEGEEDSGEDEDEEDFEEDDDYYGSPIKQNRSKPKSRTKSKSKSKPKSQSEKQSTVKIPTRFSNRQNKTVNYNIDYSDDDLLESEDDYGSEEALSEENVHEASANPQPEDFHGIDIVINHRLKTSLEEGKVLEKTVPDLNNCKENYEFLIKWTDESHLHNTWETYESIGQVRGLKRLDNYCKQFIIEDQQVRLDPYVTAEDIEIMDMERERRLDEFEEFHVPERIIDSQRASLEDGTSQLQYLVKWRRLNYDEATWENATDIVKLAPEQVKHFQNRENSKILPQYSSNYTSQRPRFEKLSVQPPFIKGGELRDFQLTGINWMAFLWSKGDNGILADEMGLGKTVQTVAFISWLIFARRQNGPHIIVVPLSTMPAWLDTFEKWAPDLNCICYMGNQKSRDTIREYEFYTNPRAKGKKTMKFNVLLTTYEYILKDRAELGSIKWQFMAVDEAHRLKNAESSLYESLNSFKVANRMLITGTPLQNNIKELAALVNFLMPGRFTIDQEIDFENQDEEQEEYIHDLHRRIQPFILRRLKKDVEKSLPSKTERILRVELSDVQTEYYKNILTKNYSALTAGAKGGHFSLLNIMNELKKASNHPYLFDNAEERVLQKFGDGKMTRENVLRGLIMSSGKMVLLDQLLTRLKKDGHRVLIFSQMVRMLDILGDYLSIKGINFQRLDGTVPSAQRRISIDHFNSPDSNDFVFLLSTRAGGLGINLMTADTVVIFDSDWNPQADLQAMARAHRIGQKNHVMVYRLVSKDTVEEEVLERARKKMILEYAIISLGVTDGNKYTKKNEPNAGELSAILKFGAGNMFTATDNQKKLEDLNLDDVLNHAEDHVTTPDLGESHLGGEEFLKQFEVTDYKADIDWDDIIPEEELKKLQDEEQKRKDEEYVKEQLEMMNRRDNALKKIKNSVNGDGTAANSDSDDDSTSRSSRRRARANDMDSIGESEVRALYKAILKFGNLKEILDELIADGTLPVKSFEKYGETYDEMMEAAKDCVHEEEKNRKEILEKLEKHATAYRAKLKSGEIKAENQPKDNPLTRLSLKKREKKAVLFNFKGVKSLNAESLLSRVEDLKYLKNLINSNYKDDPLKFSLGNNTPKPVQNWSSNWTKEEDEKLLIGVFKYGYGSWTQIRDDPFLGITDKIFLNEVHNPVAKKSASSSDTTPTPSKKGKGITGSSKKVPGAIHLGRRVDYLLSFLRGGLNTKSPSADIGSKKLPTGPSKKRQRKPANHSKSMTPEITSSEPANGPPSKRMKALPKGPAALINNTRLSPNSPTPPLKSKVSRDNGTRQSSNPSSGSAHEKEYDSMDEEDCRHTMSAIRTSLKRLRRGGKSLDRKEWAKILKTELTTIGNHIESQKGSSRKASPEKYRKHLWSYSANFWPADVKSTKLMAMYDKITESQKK
# Protein translocase subunit SecA (Escherichia coli (strain K12)), sequence (P10408 whole entry): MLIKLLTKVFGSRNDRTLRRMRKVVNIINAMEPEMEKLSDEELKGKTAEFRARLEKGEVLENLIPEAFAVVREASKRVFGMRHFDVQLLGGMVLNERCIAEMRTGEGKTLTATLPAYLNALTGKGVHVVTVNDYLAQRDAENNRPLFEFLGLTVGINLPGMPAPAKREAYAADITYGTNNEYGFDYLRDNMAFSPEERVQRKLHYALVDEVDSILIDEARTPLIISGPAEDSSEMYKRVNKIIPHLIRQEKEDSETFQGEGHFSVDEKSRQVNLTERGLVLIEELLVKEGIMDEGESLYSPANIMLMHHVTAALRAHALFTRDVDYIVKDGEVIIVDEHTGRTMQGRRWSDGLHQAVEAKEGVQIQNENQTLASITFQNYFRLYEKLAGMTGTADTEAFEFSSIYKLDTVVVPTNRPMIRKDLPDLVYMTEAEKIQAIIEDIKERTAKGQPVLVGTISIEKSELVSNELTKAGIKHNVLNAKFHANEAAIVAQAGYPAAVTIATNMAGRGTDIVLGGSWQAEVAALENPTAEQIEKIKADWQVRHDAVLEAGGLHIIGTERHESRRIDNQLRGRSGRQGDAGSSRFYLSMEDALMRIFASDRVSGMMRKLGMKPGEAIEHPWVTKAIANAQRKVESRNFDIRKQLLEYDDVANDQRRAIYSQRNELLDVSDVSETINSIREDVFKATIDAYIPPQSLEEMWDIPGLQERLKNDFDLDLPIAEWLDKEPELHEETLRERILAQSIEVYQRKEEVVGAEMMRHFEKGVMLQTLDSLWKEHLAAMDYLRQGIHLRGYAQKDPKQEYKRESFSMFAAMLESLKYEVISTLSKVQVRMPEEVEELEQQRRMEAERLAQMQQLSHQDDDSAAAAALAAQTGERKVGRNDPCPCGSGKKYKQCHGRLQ
Structure (SMILES),Percent Effect [1],Percent Effect [2],Percent Effect [3],Percent Effect [4],Percent Effect (Trypanosoma cruzi),Percent Effect [5],Percent Effect [6],Percent Effect (Homo sapiens),Percent Effect [7],Percent Effect [8],Percent Effect [9]
CC1CN(C)c2ccccc2CN1C(=O)c1ccc[nH]1 (stereo unspecified),-4.68%,5.48%,-8.65%,-2.78%,-0.196%,0.455%,12.9%,20.4%,5.38%,10%,-4.57%
COc1cc(CNCc2c(C)nn(C)c2N(C)C)ccn1,-2.79%,5.41%,-15.9%,8.34%,4.25%,-3.61%,1.62%,9.11%,4.43%,18.5%,-11.1%
COC(=O)c1ccc(N2CCN(C(=O)c3cnn(C)c3)C(C)C2)cc1 (stereo unspecified),-5.55%,17.7%,-10.6%,11.1%,6.14%,-1.52%,11.9%,9.04%,2.46%,13.9%,-12.4%
c1cncc(C2COC3(CCN(CC4CC4)CC3)C2)c1 (stereo unspecified),-5.88%,5.41%,0.748%,-4.23%,-1.17%,4.58%,12.9%,-13.5%,8.91%,1.22%,-3.69%
Cc1nnc(NC(=O)NCc2cccnc2N(C)C)s1,-3.62%,13%,-1.32%,4.98%,5.24%,4.27%,11.2%,4.88%,6.8%,21.9%,-9.15%
Cn1cnc2c1C(COCc1ccccc1)N(Cc1ccncc1)CC2 (stereo unspecified),-1.94%,2.67%,-0.486%,11.9%,-1.16%,-25.6%,7.69%,-15.2%,3.12%,10%,-6.37%
CNc1cc2c(nn1)CCN(C(=O)c1ccoc1)C2,-0.747%,7.79%,7.77%,-6.29%,-1.27%,4%,16.6%,27%,1.91%,-25.9%,-15%
COc1ccccc1CNC(=O)N1CCCC(c2nncn2C)C1 (stereo unspecified),-3.81%,13.2%,-5.69%,4.78%,0.654%,1.08%,6.85%,5.9%,7.39%,23.5%,-3.47%
Cc1csc(N2CCN(CC(=O)Nc3c(C)n[nH]c3C)CC2C)n1 (stereo unspecified),-1.64%,21.6%,-4.71%,-7.72%,-2.88%,-3.51%,15.4%,5.89%,3.96%,13.4%,-4.83%
COc1ccc(N2CCC(C(=O)/N=c3/[nH]ccs3)CC2)nn1,-5.79%,1.33%,5.74%,6.32%,0.589%,-13.9%,11.3%,44.8%,5.29%,12.8%,-12.7%
CCn1nc(C)c2nnn(CC(=O)Nc3c(C)cccc3C)c(=O)c21,-7.15%,17.3%,-10.2%,-3.51%,5.5%,-2.99%,5.73%,4.38%,6.35%,12.8%,-16.1%
